{"source": "PubChem BioAssay (NCI)", "note": "The panel holds about 83,000 compounds, 20% with a hit somewhere; the sample as a whole holds those more often.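 Activity criterion: percent growth below 10, measured after cells in 96-well plates were exposed to a single compound concentration for 48 hours.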 Activity calls are given as the source filed them."}
{"system": "MOLT-4 leukemia", "experiment": "NCI-60 one-dose screen, 48 h (100 = growth as untreated, 0 = no growth, -100 = all killed)", "settings": "10 µM"}
{"smiles": "CCOC(=O)c1cc(C(=O)c2cc(OC)c(OC)c(OC)c2)n2ncc3ccccc3c12", "growth": "62% (inactive)"}
{"smiles": "Cc1c(Cl)cccc1NC(=O)CCCl", "growth": "85.3% (inactive)"}
{"smiles": "Cc1ccc(S(=O)(=O)N(C)CCCCCC(=O)O)cc1", "growth": "95.1% (inactive)"}
{"smiles": "COc1cc(-c2nn(-c3cccc(NC(=O)NCCNS(=O)(=O)c4ccc(Cl)cc4)c3)cc2-c2ccncc2)ccc1Cl", "growth": "12.1% (inactive)"}
{"smiles": "CC(=O)Oc1cc(OC(C)=O)c2ccccc2c1OC(C)=O", "growth": "69.5% (inactive)"}
{"smiles": "COc1cc(-c2nn(-c3cccc(NC(=O)CN4CCOCC4)c3)cc2-c2cccnc2)ccc1Cl", "growth": "74.3% (inactive)"}
{"smiles": "Cc1ccc(NCCNCC(C)(C)O)c2c(=O)c3ccc(Cl)cc3sc12", "growth": "-30.7% (active)"}
{"smiles": "COC(=O)C1(O)NC(=C(C#N)C#N)C(C#N)=C1C(=O)c1ccc(OC)c(OC)c1", "note": "(stereo not given)", "growth": "92.1% (inactive)"}
{"smiles": "CCN(CC)CCOc1ccc2c(c1O)C(=O)c1ccccc1C2=O", "growth": "72.3% (inactive)"}
{"smiles": "COc1cc(-c2nn(-c3ccc(NC(=O)NCCCNC(=O)c4ccccc4)cc3)cc2-c2ccncc2)ccc1Cl", "growth": "23.5% (inactive)"}
{"smiles": "COc1ccc2nc(-c3ccc(Cl)cc3)cc(-c3nnc(SC/C(=N\\O)c4ccccc4)n3-c3ccccc3)c2c1", "growth": "47.5% (inactive)"}
{"smiles": "CCOS(=O)(=O)c1c(C(C)C)cc(C(C)C)cc1C(C)C", "growth": "97.6% (inactive)"}
{"smiles": "O=S(=O)(O)c1cccc(Nc2ccc3ccccc3c2)c1", "growth": "95.3% (inactive)"}
{"smiles": "CN(C)CCCSc1ccccc1NC1=C(Cl)C(=O)C(Nc2ccccc2SCCCN(C)C)=C(Cl)C1=O", "growth": "-34% (active)"}
{"smiles": "Brc1ccc2c(c1)-c1ccccc1C1=NCCN12", "growth": "-7.7% (active)"}
{"smiles": "CC(C)CCN(CCC(C)C)CC(=O)Nc1ccc(S(=O)(=O)c2ccc(NC(=O)CN(CCC(C)C)CCC(C)C)cc2)cc1", "growth": "2.75% (active)"}
{"smiles": "CCNCC(=O)Nc1ccc(C(=O)OCC)cc1", "growth": "87.5% (inactive)"}
{"smiles": "O=C(NCCCNS(=O)(=O)c1ccc(Cl)cc1)Nc1ccc(-n2cc(-c3ccncc3)c(-c3ccc(Cl)c(O)c3)n2)cc1", "growth": "15.6% (inactive)"}
{"smiles": "C1CN(CC2CCC(CN3CCOCC3)O2)CCO1", "note": "(stereo not given)", "growth": "68.2% (inactive)"}
{"smiles": "CCN(CC)CC(=O)N(CC)c1ccc(C)c(Cl)c1", "growth": "65.1% (inactive)"}
{"smiles": "CC(CN(C)C)Oc1ccc(OC(C)CN(C)C)c2c1C(=O)c1ccccc1C2=O", "note": "(stereo not given)", "growth": "9.9% (active)"}
{"smiles": "O=C1c2ccccc2C(=O)c2c1ccc(C(Br)Br)c2[N+](=O)[O-]", "growth": "-45.5% (active)"}
{"smiles": "COc1cc(-c2nn(-c3cccc(NC(=O)CCN4CCN(c5ccccc5)CC4)c3)cc2-c2ccncc2)ccc1Cl", "growth": "15.4% (inactive)"}
{"smiles": "O=C(Nc1ccc(F)cc1)c1cc2ccccc2cc1O", "growth": "46.9% (inactive)"}
{"smiles": "O=C(Nc1ccc2c(O)cc(S(=O)(=O)O)cc2c1)c1ccc([N+](=O)[O-])cc1", "growth": "63.7% (inactive)"}
{"smiles": "CN(C)CCCOc1cccc(NC2=C(Cl)C(=O)C(Nc3cccc(OCCCN(C)C)c3)=C(Cl)C2=O)c1", "growth": "-37.1% (active)"}
{"smiles": "COc1cc(OC)c2c(=O)c(O)c(-c3ccccc3)oc2c1", "growth": "54.3% (inactive)"}
{"smiles": "CC(=O)Nc1ccc(CC[C@H]2CCC/C=C/[C@@H]3C[C@H](O)C[C@H]3[C@H](O)/C=C/C(=O)O2)cc1", "growth": "-6.82% (active)"}
{"smiles": "Nc1ncnc2c1ncn2C1(CO)OCC(O)C(O)C1O", "note": "(stereo not given)", "growth": "105% (inactive)"}
{"smiles": "O=C(Nc1cccc2c1CCCC2)c1cc2ccccc2cc1O", "growth": "20.6% (inactive)"}
{"smiles": "CN(C)CCCOc1ccccc1NC1=C(Cl)C(=O)C(Nc2ccccc2OCCCN(C)C)=C(Cl)C1=O", "growth": "-33.8% (active)"}
{"smiles": "O=C(N/N=C/c1ccc([N+](=O)[O-])cc1)c1ccccc1Nc1cccc(C(F)(F)F)c1", "growth": "109% (inactive)"}
{"smiles": "NNC(=O)Oc1c(Cl)cc(Cl)cc1[N+](=O)[O-]", "growth": "97.6% (inactive)"}
{"smiles": "Nc1ccc(/C=N/Nc2ccnc3c(O)cccc23)c2cccnc12", "growth": "14.5% (inactive)"}
{"smiles": "O=S(=O)(O)c1ccc(Cl)cc1", "growth": "98.7% (inactive)"}
{"smiles": "COc1cc(-c2nn(-c3cccc(NC(=O)NCCNC(=O)c4cccc(C(F)(F)F)c4)c3)cc2-c2ccncc2)ccc1Cl", "growth": "27.3% (inactive)"}
{"smiles": "CCOC(=O)c1cc(C(=O)c2cc(OC)c(OC)c(OC)c2)n2ccc(-c3cc[n+](CC(=O)c4cc(OC)c(OC)c(OC)c4)cc3)cc12", "growth": "-9.13% (active)"}
{"smiles": "CCOC(=O)c1cc(C(=O)c2cc(OC)c(OC)c(OC)c2)n2nc(C)ccc12", "growth": "18.4% (inactive)"}
{"smiles": "CCOC(=O)c1cc(C(=O)c2ccc(Cl)cc2)n2ccc(-c3cc[n+](CC(=O)c4ccc(OC)cc4)cc3)cc12", "growth": "11.1% (inactive)"}
{"smiles": "C/C=C/CSC(C)(C)C(=O)NC", "growth": "102% (inactive)"}
{"system": "SR leukemia", "experiment": "NCI-60 one-dose screen, 48 h (100 = growth as untreated, 0 = no growth, -100 = all killed)", "settings": "10 µM"}
{"smiles": "CCOC(=O)c1cc(C(=O)c2cc(OC)c(OC)c(OC)c2)n2ncc3ccccc3c12", "growth": "23.1% (inactive)"}
{"smiles": "Cc1c(Cl)cccc1NC(=O)CCCl", "growth": "84.1% (inactive)"}
{"smiles": "Cc1ccc(S(=O)(=O)N(C)CCCCCC(=O)O)cc1", "growth": "101% (inactive)"}
{"smiles": "COc1cc(-c2nn(-c3cccc(NC(=O)NCCNS(=O)(=O)c4ccc(Cl)cc4)c3)cc2-c2ccncc2)ccc1Cl", "growth": "1.18% (active)"}
{"smiles": "CC(=O)Oc1cc(OC(C)=O)c2ccccc2c1OC(C)=O", "growth": "69.4% (inactive)"}
{"smiles": "COc1cc(-c2nn(-c3cccc(NC(=O)CN4CCOCC4)c3)cc2-c2cccnc2)ccc1Cl", "growth": "37.3% (inactive)"}
{"smiles": "Cc1ccc(NCCNCC(C)(C)O)c2c(=O)c3ccc(Cl)cc3sc12", "growth": "-31.2% (active)"}
{"smiles": "COC(=O)C1(O)NC(=C(C#N)C#N)C(C#N)=C1C(=O)c1ccc(OC)c(OC)c1", "note": "(stereo not given)", "growth": "89.7% (inactive)"}
{"smiles": "CCN(CC)CCOc1ccc2c(c1O)C(=O)c1ccccc1C2=O", "growth": "63.5% (inactive)"}
{"smiles": "COc1cc(-c2nn(-c3ccc(NC(=O)NCCCNC(=O)c4ccccc4)cc3)cc2-c2ccncc2)ccc1Cl", "growth": "20.2% (inactive)"}
{"smiles": "COc1ccc2nc(-c3ccc(Cl)cc3)cc(-c3nnc(SC/C(=N\\O)c4ccccc4)n3-c3ccccc3)c2c1", "growth": "67.1% (inactive)"}
{"smiles": "CCOS(=O)(=O)c1c(C(C)C)cc(C(C)C)cc1C(C)C", "growth": "85.1% (inactive)"}
{"smiles": "O=S(=O)(O)c1cccc(Nc2ccc3ccccc3c2)c1", "growth": "92% (inactive)"}
{"smiles": "CN(C)CCCSc1ccccc1NC1=C(Cl)C(=O)C(Nc2ccccc2SCCCN(C)C)=C(Cl)C1=O", "growth": "2.97% (active)"}
{"smiles": "Brc1ccc2c(c1)-c1ccccc1C1=NCCN12", "growth": "-0.353% (active)"}
{"smiles": "CC(C)CCN(CCC(C)C)CC(=O)Nc1ccc(S(=O)(=O)c2ccc(NC(=O)CN(CCC(C)C)CCC(C)C)cc2)cc1", "growth": "3.98% (active)"}
{"smiles": "CCNCC(=O)Nc1ccc(C(=O)OCC)cc1", "growth": "82.3% (inactive)"}
{"smiles": "O=C(NCCCNS(=O)(=O)c1ccc(Cl)cc1)Nc1ccc(-n2cc(-c3ccncc3)c(-c3ccc(Cl)c(O)c3)n2)cc1", "growth": "17% (inactive)"}
{"smiles": "C1CN(CC2CCC(CN3CCOCC3)O2)CCO1", "note": "(stereo not given)", "growth": "61.7% (inactive)"}
{"smiles": "CCN(CC)CC(=O)N(CC)c1ccc(C)c(Cl)c1", "growth": "82.3% (inactive)"}
{"smiles": "CC(CN(C)C)Oc1ccc(OC(C)CN(C)C)c2c1C(=O)c1ccccc1C2=O", "note": "(stereo not given)", "growth": "20.7% (inactive)"}
{"smiles": "O=C1c2ccccc2C(=O)c2c1ccc(C(Br)Br)c2[N+](=O)[O-]", "growth": "-32% (active)"}
{"smiles": "COc1cc(-c2nn(-c3cccc(NC(=O)CCN4CCN(c5ccccc5)CC4)c3)cc2-c2ccncc2)ccc1Cl", "growth": "4.54% (active)"}
{"smiles": "O=C(Nc1ccc(F)cc1)c1cc2ccccc2cc1O", "growth": "43.2% (inactive)"}
{"smiles": "O=C(Nc1ccc2c(O)cc(S(=O)(=O)O)cc2c1)c1ccc([N+](=O)[O-])cc1", "growth": "60.9% (inactive)"}
{"smiles": "CN(C)CCCOc1cccc(NC2=C(Cl)C(=O)C(Nc3cccc(OCCCN(C)C)c3)=C(Cl)C2=O)c1", "growth": "-9.52% (active)"}
{"smiles": "COc1cc(OC)c2c(=O)c(O)c(-c3ccccc3)oc2c1", "growth": "40.1% (inactive)"}
{"smiles": "CC(=O)Nc1ccc(CC[C@H]2CCC/C=C/[C@@H]3C[C@H](O)C[C@H]3[C@H](O)/C=C/C(=O)O2)cc1", "growth": "3.92% (active)"}
{"smiles": "Nc1ncnc2c1ncn2C1(CO)OCC(O)C(O)C1O", "note": "(stereo not given)", "growth": "109% (inactive)"}
{"smiles": "O=C(Nc1cccc2c1CCCC2)c1cc2ccccc2cc1O", "growth": "18% (inactive)"}
{"smiles": "CN(C)CCCOc1ccccc1NC1=C(Cl)C(=O)C(Nc2ccccc2OCCCN(C)C)=C(Cl)C1=O", "growth": "-4.17% (active)"}
{"smiles": "O=C(N/N=C/c1ccc([N+](=O)[O-])cc1)c1ccccc1Nc1cccc(C(F)(F)F)c1", "growth": "104% (inactive)"}
{"smiles": "NNC(=O)Oc1c(Cl)cc(Cl)cc1[N+](=O)[O-]", "growth": "87.5% (inactive)"}
{"smiles": "Nc1ccc(/C=N/Nc2ccnc3c(O)cccc23)c2cccnc12", "growth": "2.19% (active)"}
{"smiles": "O=S(=O)(O)c1ccc(Cl)cc1", "growth": "92.5% (inactive)"}
{"smiles": "COc1cc(-c2nn(-c3cccc(NC(=O)NCCNC(=O)c4cccc(C(F)(F)F)c4)c3)cc2-c2ccncc2)ccc1Cl", "growth": "10.4% (inactive)"}
{"smiles": "CCOC(=O)c1cc(C(=O)c2cc(OC)c(OC)c(OC)c2)n2ccc(-c3cc[n+](CC(=O)c4cc(OC)c(OC)c(OC)c4)cc3)cc12", "growth": "-16.4% (active)"}
{"smiles": "CCOC(=O)c1cc(C(=O)c2cc(OC)c(OC)c(OC)c2)n2nc(C)ccc12", "growth": "23% (inactive)"}
{"smiles": "CCOC(=O)c1cc(C(=O)c2ccc(Cl)cc2)n2ccc(-c3cc[n+](CC(=O)c4ccc(OC)cc4)cc3)cc12", "growth": "-27.2% (active)"}
{"smiles": "C/C=C/CSC(C)(C)C(=O)NC", "growth": "109% (inactive)"}
